Bioassay records from PubChem BioAssay.
Rows were chosen to be rich in hits. Some 2.6% of all compounds tested hit in one or more screens of this group.
CRFR2-BP antag – antagonists of CRF-BP/CRF-R2 complex, primary screen, cell-based, HEK293, calcium dye fluorescence, uHTS; CRF-induced calcium fluorescence; inhibition, % at 11.8 µM; 350,000 compounds, 0.59% hits; AID 588475, 2011;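 active means inhibition of the ligand-induced calcium signal above about 50% at the single tested concentration, limit read from the data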
Myeloid diff 2 – induction of myeloid progenitor differentiation, primary screen, cell-based, flow cytometry, MLPCN library. ER-HoxA9 myeloid progenitors, lysozyme-GFP differentiation. calls only at 10 µM. 360,000 compounds, 1% hits;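 active means normalized GFP-positive differentiation at or above the plate's own cutoff, the solvent-only control mean plus 3 SD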;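 further: cells exposed to compound for four days before flow analysis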
IDE act – human IDE activators in live cells, primary screen, fluorescence polarization, HEK cells, FAbeta-B substrate; 340,000 compounds, 0.073% hits; activation, % at 5.96 µM; FAbeta-B cleavage; 0% vehicle, 100% cell-free pure enzyme wells; Insulin-degrading enzyme (Homo sapiens), P14735;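 active means activation above the mean of all tested compounds plus 3 SD, set per screening campaign, cut at about 17% in these data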
CRFR2-BP ag – agonists of CRF-BP/CRF-R2 complex, primary screen, cell-based, HEK293, calcium dye fluorescence, uHTS. CRF-binding protein / CRF receptor 2 complex (human). calcium dye fluorescence (FLIPR); percent of saturating CRF peptide response. activation, % at 13.2 µM. 350,000 compounds, 0.46% hits. AID 588473, 2011;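 active means activation of at least 50%, plus an integration ratio under a set limit after plate pattern correction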;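 further: plate controls were neutral control wells without compound for no effect and CRF at EC100 for full effect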
IDE cell inh – human IDE inhibitors in live cells, primary screen, fluorescence polarization, HEK cells, FAbetaB substrate; Insulin-degrading enzyme (Homo sapiens), P14735; FAbetaB cleavage; inhibition, % at 5.59 µM; 320,000 compounds, 0.41% hits;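 active means percent inhibition above the average of all tested compounds plus 3 SD, set per screening campaign, cut at about 16% in these data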;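 further: IDE supplied by intact live HEK cells; FP after avidin binding of uncleaved biotin substrate so inhibition keeps polarization high; 0% = DMSO wells and 100% = 60 µM reference IDE inhibitor Ii1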
TPT1 inhibitor – Candida albicans TPT1 enzyme inhibitors, primary screen, biochemical, fluorescence polarization; AID 1962, 2009; tRNA 2'-phosphotransferase TPT1 (Candida albicans SC5314); inhibition, % at 5 µM; recombinant caTPT1, FP RNA substrate dephosphorylation; 300,000 compounds, 0.81% hits;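 active means inhibition above the mean of all tested compounds plus 3 SD, set per screening campaign, cut at about 24% in these data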;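 further: plate controls were DMSO alone for no effect and ferristatin control at 100 nM for full effect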
TPT1 inh confirm – Candida albicans TPT1 inhibitors, confirmation, biochemical, fluorescence polarization, triplicate | shares compounds with TPT1 inhibitor | recombinant caTPT1, RNase T1 coupled | inhibition, % at 5 µM | 2,400 compounds, 74% hits | AID 2149, 2009;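 active means inhibition above the primary screen limit, the mean inhibition of all tested compounds plus 3 SD, cut at about 25% in these data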
RNase T1 counter – RNase T1 inhibitors, counter-screen for TPT1 inhibitor project, biochemical, fluorescence polarization | shares compounds with TPT1 inhibitor | RNase T1 cleavage, 1536-well | inhibition, % at 5 µM | 2,400 compounds, 83% hits | AID 2153, 2009;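 active means inhibition above the solvent-only control well mean plus 3 SD, limit set per screening run, cut at about 23% in these data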;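 further: plate controls were DMSO wells with enzyme for no effect and wells without RNase T1 for full effect; inhibitors block cleavage so intact labeled substrate keeps polarization high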
Target sequence (P00651 whole entry, looked up): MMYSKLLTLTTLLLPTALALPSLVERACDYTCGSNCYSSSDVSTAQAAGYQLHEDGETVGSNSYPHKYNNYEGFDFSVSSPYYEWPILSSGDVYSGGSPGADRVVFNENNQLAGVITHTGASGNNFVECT
IDE inh confirm – human IDE inhibitors in live cells, confirmation, fluorescence polarization, HEK cells, FAbetaB substrate; shares compounds with IDE cell inh; FAbetaB cleavage; inhibition, % at 5.59 µM; 1,200 compounds, 51% hits;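 active means mean inhibition across triplicate wells above the cutoff set by the earlier primary insulin-degrading enzyme screen, cut at about 16% in these data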;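 further: 0% = DMSO wells and 100% = 60 µM reference IDE inhibitor Ii1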
HEK293 tox – cytotoxicity in HEK cells, cytotoxicity control for IDE inhibitor project, cell-based, luminescence; inhibition, % at 5.59 µM; 1,200 compounds, 28% hits; AID 449730, 2010; HEK293 cytotoxicity, ATP luminescence; shares compounds with IDE cell inh; in the data active means inhibition above about 22%;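 further: 0% = vehicle wells and 100% = reference cytotoxic drug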
Myeloid diff CP1 – inducers of myeloid progenitor differentiation, confirmation, cell-based, GFP/Mac1 flow cytometry, cherry pick 01 | shares compounds with Myeloid diff 2 | ER-HoxA9 myeloid progenitors, GFP/Mac1 double-positive flow | calls only | 2,300 compounds, 2% hits | AID 651706, 2012;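 active means share of green or green-and-red cells above 9 and 9% in run 1 or 4 and 3% in run 2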
GFP autofluor – flagged as fluorescent in myeloid differentiation counter-screen | 2,300 compounds, 7.4% hits | shares compounds with Myeloid diff 2 | AID 651707 | ER-HoxA9 myeloid progenitors, no estrogen, GFP autofluorescence flow cytometry; vehicle wells 0%, positive control 100% | fluorescence response, % (no concentration beside the values);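 active means over 5% cells positive for green fluorescent reporter, or over 2% positive for both it and APC stain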;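 further: range taken on the double positive population between DMSO and positive control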
* marks the source's active call; other numbers are inactive results; i = inactive; . = no result given; + = active, no number.

SMILES	CRFR2-BP antag	Myeloid diff 2	IDE act	CRFR2-BP ag	IDE cell inh	TPT1 inhibitor	TPT1 inh confirm	RNase T1 counter	Myeloid diff CP1	GFP autofluor	others
CCc1nnc(NC(=O)c2cc(Cl)ccn2)s1	-17.1	i	-4.2	0.3	-0.2	-0.4	.	.	.	.
COc1ccc(NC(=O)N(C)[C@H]2C[C@H]3c4[nH]c5ccc(-c6ccc7c(c6)OCO7)cc5c4CCN3C[C@H]2[C@H](C)O)cc1	-4.3	i	.	9.5	.	.	.	.	i	0.0
Cc1nc(-n2[nH]c3c(c2=O)CCCC3)[nH]c(=O)c1Cc1ccccc1	-54.0	i	2.9	58.0*	3.0	122.5*	64.6*	76.5*	i	0.0
CCOC(=O)c1cc2c(c(-c3ccccc3)n1)[C@@H](CCO)N(S(=O)(=O)C(C)(C)C)C2	-2.0	i	4.6	0.0	.	.	.	.	i	0.6
COc1ccccc1N1C(=O)S/C(=C\c2ccc(C)s2)C1=O	3.4	i	1.6	6.0	2.0	34.4*	38.0*	53.4*	i	2.3
Cc1ccc(NC(=O)C2CCCN(S(=O)(=O)c3c(C)noc3C)C2)c(Br)c1 (stereo not given)	2.8	i	4.3	-2.5	1.9	-0.9	.	.	.	.
COc1ccccc1/C=C/C=C1\Oc2c(ccc(O)c2CN2CCN(CCO)CC2)C1=O	-64.9	i	-29.6	59.4*	16.1	39.4*	46.0*	54.4*	i	0.0
CCN1/C(=C/c2cc[n+](CCCS(=O)(=O)[O-])c3ccccc23)Sc2ccccc21	9.2	+	-8.1	1.8	25.8*	48.1*	37.3*	52.3*	i	14.2*	IDE inh confirm=28.3*;HEK293 tox=10.1
O=C1/C(=C\c2cc([N+](=O)[O-])ccc2O)SC(=S)N1Cc1ccc(Cl)cc1	-84.8	i	-56.8	140.0*	39.8*	43.2*	47.4*	57.1*	i	73.9*	IDE inh confirm=130.1*;HEK293 tox=15.3
Cc1sc(NC(=O)c2ccccc2)c(C(c2ccccn2)N2CCN(CCO)CC2)c1C (stereo not given)	-26.7	i	6.0	0.7	-1.8	-2.6	.	.	i	0.0
CC1=Nc2ccccc2/C1=C/c1sc(=N)n(-c2nccs2)c1O	-26.6	i	-7.3	0.9	13.7	98.8*	111.9*	122.5*	i	47.1*
COc1ccc(CN2CCCC(C(=O)Nc3cccc(-n4cnnn4)c3)C2)c(C)c1C (stereo not given)	-12.7	i	3.0	0.9	-0.6	0.7	.	.	.	.
NC(=O)c1ccc(N2CCN(c3ccccc3F)CC2)c([N+](=O)[O-])c1	-2.4	i	-1.2	0.4	4.0	0.5	.	.	i	0.7
COc1ccc(NC(=O)CN(C)C(=O)CSc2nc3ccccc3s2)cc1	16.8	i	-1.1	-0.8	13.7	36.3*	35.5*	45.4*	i	0.0
CCCN1C(=O)/C(=C\C=C2/Sc3ccccc3N2CCO)SC1=S	-3.4	+	-17.4	19.0	10.5	63.9*	42.0*	54.2*	i	6.5*
CC(Oc1ccc(-c2ccccc2)c(F)c1)c1ccn(S(=O)(=O)c2ccc(F)cc2)n1 (stereo not given)	16.8	i	3.3	2.2	0.4	-7.2	.	.	i	0.7
O=C(Nc1ccccc1C(=O)O)/C(=C/c1ccc(Cl)cc1Cl)NC(=O)c1ccco1	-46.6	i	6.5	2.1	-1.1	0.3	.	.	.	.
Cc1cc(/C=C2\SC(=S)NC2=O)c(C)[nH]1	-11.7	i	-3.1	16.6	7.8	130.7*	96.7*	108.5*	i	7.3*
COc1ccccc1CNc1nc(NCc2ccc(C(C)C)cc2)c2sccc2n1	.	i	.	.	.	.	.	.	i	0.0
C=CCc1c(C)nc(-c2ccccc2)nc1Nc1ccccc1O	-21.3	+	4.4	5.7	7.5	25.2*	40.4*	52.1*	i	63.2*
COc1cc(/C=C2\SC(=S)N(NC(=O)c3ccc(O)c(OC)c3)C2=O)ccc1O	-41.7	i	-105.6	30.7	108.7*	34.5*	44.2*	58.3*	i	27.8*	IDE inh confirm=88.8*;HEK293 tox=8.7
CCN1/C(=C/C=C/C=C/C=C/c2sc3ccccc3[n+]2CC)Sc2ccccc21	-20.8	i	-2.0	3.9	12.6	30.1*	19.9	28.6*	i	42.9*
C/C(=N/NS(=O)(=O)c1ccc(Br)cc1)c1cccc(NC(=O)C2CC2)c1	-5.0	i	.	0.4	.	.	.	.	.	.
N#CC1=C(SCC(=O)c2cc3ccccc3oc2=O)NC(=O)C(C#N)C12CCCC2 (stereo not given)	-5.4	i	-22.2	3.0	21.1*	49.4*	29.7*	39.3*	i	0.0	IDE inh confirm=9.4;HEK293 tox=11.8
O=C1S/C(=C/c2ccc(N3CCOCC3)o2)C(=O)N1Cc1ccc(F)cc1	-132.1	i	-41.5	114.3*	8.8	136.5*	163.0*	162.1*	i	31.4*
C[C@@H]1CN([C@@H](C)CO)S(=O)(=O)c2ccc(Br)cc2O[C@H]1CN(C)C(=O)Nc1ccc(C(F)(F)F)cc1	-23.5	i	.	0.0	.	.	.	.	.	.
COc1ccc(N2CCN(Cc3nc4c(c(=O)n(C)c(=O)n4C)n3Cc3cccc(C)c3)CC2)cc1	26.3	i	5.2	-4.0	4.4	1.3	.	.	i	0.4
CN1/C(=C/C(=S)NC(=O)C2CCC2)C(C)(C)c2ccccc21	0.9	i	-1.8	-0.5	7.5	50.5*	12.9	17.5	i	3.4
Cc1ccc(C)c(N(CC(=O)NC2CCCC2)C(=O)c2oc(C(C)(C)C)cc2C)c1	-28.2	i	4.1	0.5	-1.1	-0.8	.	.	i	0.0
CCCOc1ccc(Cc2nn3c(=O)/c(=C/c4ccco4)sc3nc2=O)cc1	3.3	i	2.2	-1.4	1.6	-2.4	.	.	i	0.0
